# Rab9 promoter act = Rab9 promoter activation. Huh7 Rab9 promoter-luciferase reporter, luminescence, 24 h. Potency, µM (titrated, usually from 9.22 µM), without a hit: at the highest dose activation, negative = inhibition, hits mostly activators. 320,000 tested, 2.8% active; note: % of control where 0% means no effect; nearly all actives have a fitted effect of over 60% in size
#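 Measured in stably transfected Huh7 cells bearing a Rab9 promoter–luciferase construct: 24 h compound treatment at 37 °C, followed by luminescence detection.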
# ELG1 genotox = genotoxicity induction in ELG1-luciferase HEK293T cells. HEK293T ELG1-luciferase reporter, luminescence, 16 h. Potency, µM (series often up to 46 µM), without a hit: at the top dose activity change, positive = activation, actives largely listed as activators. 330,000 tested, 1.3% active. AID 504466; note: % of control where 0% means no effect; nearly all actives have a fitted effect of over 60% in size
#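 HEK293T cells expressing luciferase-tagged ELG1 were treated with compound or DMSO for 16 hr at 37°C. Luciferase activity was then read after 30 min with ONE-Glo at room temperature; rising signal flags genetic stress.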
# SMN2 splice up = enhancers of SMN2 splice variant expression. HEK293 SMN2-luciferase splicing reporter, luminescence, 30-36 h. Potency, µM (top dose mostly 46.1 µM), for inactives: at the top dose activity change, positive = activation, usual class: activators. 210,000 tested, 2.8% active; note: % of control where 0% means no effect; nearly all actives have a fitted effect of over 55% in size
#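 HEK293 cells carry an SMN2 […]–luciferase reporter in which exon 7 inclusion puts luciferase in frame. Cells were plated 10-12 h before compound addition, then incubated 30-36 h at 37C. ONE-Glo luminescence was read; sodium butyrate at 4.5 mM final served as control.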
# NPC1 prom act = NPC1 promoter activation; Huh7 NPC1 promoter luciferase reporter, 24 h; AID 485313; Potency, µM (top dose mostly 9.22 µM), for the others: at the top dose activation, most hits filed as activators; 320,000 tested, 2.4% active; note: % of control where 0% means no effect; nearly all actives have a fitted effect of over 60% in size
#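 Luminescence from an NPC1 promoter-driven luciferase reporter in stably transfected Huh7 cells was measured after 24 h compound treatment at 37 °C, followed by 10 min ambient incubation with luciferase detection reagent.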
# FLuc counter = firefly luciferase modulation, counter-screen for miR-21 project. P08659. purified FLuc, Km substrates, luminescence inhibition. Potency, µM (titrated, usually from 57.5 µM), without a hit: top-dose activity change, negative = inhibition, hits mostly inhibitors. 360,000 tested, 6.9% active;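 note: plate controls were vehicle for no effect and reference inhibitor for full effect; nearly all actives have a fitted effect of over 55% in size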
# Target sequence (P08659 whole entry, looked up): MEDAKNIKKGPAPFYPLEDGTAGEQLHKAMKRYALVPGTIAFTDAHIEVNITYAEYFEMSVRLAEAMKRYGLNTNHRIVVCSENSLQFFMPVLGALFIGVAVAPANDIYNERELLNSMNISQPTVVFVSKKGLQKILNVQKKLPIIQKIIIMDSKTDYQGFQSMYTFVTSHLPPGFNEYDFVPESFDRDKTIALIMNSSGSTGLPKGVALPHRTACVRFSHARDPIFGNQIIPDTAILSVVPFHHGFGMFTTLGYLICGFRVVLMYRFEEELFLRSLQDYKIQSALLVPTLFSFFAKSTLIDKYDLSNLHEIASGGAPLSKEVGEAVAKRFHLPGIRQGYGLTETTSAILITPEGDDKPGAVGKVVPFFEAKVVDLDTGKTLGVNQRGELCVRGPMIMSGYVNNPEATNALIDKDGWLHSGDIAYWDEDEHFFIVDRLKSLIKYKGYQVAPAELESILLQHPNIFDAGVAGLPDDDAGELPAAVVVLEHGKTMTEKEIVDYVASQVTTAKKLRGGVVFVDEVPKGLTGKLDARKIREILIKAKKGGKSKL
#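 Biochemical qHTS of compounds, final roughly 60 µM downward over six points, against 10 nM purified firefly luciferase using Km concentrations of substrates (10 uM D-luciferin, 10 uM ATP) in Tris acetate pH 7.5 buffer; luminescence output.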
# Numbers without * were called inactive; ? = inconclusive; nt = no result shown; [ ] = remark or other dose. A selection: hits, their analogues and other compounds. The true share with any hit is near 7.4%. Calls come from the whole dose curve; as a rule, active = well fitted curve in the direction sought with a large enough effect; inconclusive = small, poorly fitted or top-dose-only effect, or another doubt; inactive = no such curve, though single readings can be large; an effect the other way counts as inactive or inconclusive. Potency is the fitted concentration of half-maximal effect.
SMILES,Rab9 promoter act,ELG1 genotox,SMN2 splice up,NPC1 prom act,FLuc counter
O=C(O)c1ccc(-c2cccc([N+](=O)[O-])c2)o1,0%,-3%,nt,-1%,-16%
c1ccc(-c2nc3ccccc3s2)nc1,1.4µM*,?,16µM*,1.4µM*,3.8µM*
Cn1c(=O)[nH]c(=O)c2c1nc1n2CCN1c1ccccc1,nt,nt,2%,nt,-6%
N#Cc1ccsc1NC(=O)COC(=O)c1ccc2ccccc2c1,0.45µM*,?,?,?,11µM*
CCc1nnc(NC(=O)c2oc3cc(C)c(C)cc3c2C)s1,6%,9%,?,16%,-1%
CCN(CC)CCOc1c(Br)ccc2c1sc1nc3n(c(=O)c12)CCC3,-3%,?,-29%,-1%,-2%
COc1cc(C(=O)Nc2ccc(O)cc2C(=O)O)ccc1OC(C)=O,-5%,2%,nt,2%,12µM*
S=c1nc(NCc2ccc3c(c2)OCO3)c2ccccc2[nH]1,10%,2%,nt,13%,-1%
COc1ccc(-c2nnc(SCC(=O)Nc3cccc(C(F)(F)F)c3)nc2-c2ccc(OC)cc2)cc1,nt,nt,nt,nt,-8%
COc1ccc(C)cc1NC(=O)Cn1cc(S(=O)(=O)Cc2ccccc2Cl)c2ccccc21,nt,nt,nt,nt,-2%
O=C(Nc1ccccc1Cl)c1cccc(COc2cc(Cl)ccc2Cl)c1,4µM*,?,6.3µM*,2.2µM*,?
O=C(O)c1cnn(-c2nc(-c3ccc(Cl)c(Cl)c3)cs2)c1C(F)(F)F,15%,?,nt,21%,?
CCOc1ccc(NC(=O)C2CC(=O)N(c3ccc(C(C)C)cc3)C2)cc1 (stereo not given),nt,nt,3%,nt,-2%
O=C(/C=C/c1cccs1)c1ccc([N+](=O)[O-])cc1,9%,2%,nt,0%,4.3µM*
CN(C)c1ccc(NC(=O)c2sc(SCC(=O)Nc3nccs3)nc2N)cc1,?,?,69%,25%,1.9µM*
CCOc1ccccc1/C=C/c1nc2ccccc2[nH]c1=O,4µM*,5%,nt,3.2µM*,-10%
Cc1ccc(C)c2sc(NC(=O)c3ccc(S(=O)(=O)N4CCC(C)CC4)cc3)nc12,nt,nt,nt,nt,-16%
CC(C)(C)NC(=O)NC(=O)Cn1ccsc1=N,1%,1%,3%,-3%,4%
Cc1ccc(SCc2nc3ccccc3[nH]2)cc1,?,12%,?,2.2µM*,6µM*
Cc1csc(NC(=O)c2ccc(C)o2)n1,3.5µM*,?,nt,?,15µM*
c1csc(-c2nnc(NC3CCCCC3)c3ccccc23)c1,-3%,-1%,3%,-2%,12µM*
COc1cccc(C(=O)N/N=c2\sc3ccccc3n2C)c1,-4%,3%,18%,1%,?
COc1ccccc1OC(=O)CCc1nc2ccccc2s1,-1%,-5%,-7%,4%,19µM*
Cc1nc(Nc2nc3ccccc3o2)nc(C)c1C,?,?,5.6µM*,1µM*,8.5µM*
CC(C)[C@@H]1CC[C@@H](C)C[C@@H]1P(=O)(c1ccccc1)c1ccccc1,-4%[46.1 µM],nt,nt,-8%[46.1 µM],nt
SMILES,Rab9 promoter act,ELG1 genotox,SMN2 splice up,NPC1 prom act,FLuc counter
COc1cccc(/C=C/c2nc(C#N)c(N3CCCCC3)o2)c1,nt,nt,0%,nt,-15%
Cc1cc2nc(-c3ccc(SCC(=O)N4CCOCC4)nc3)[nH]c2cc1C,3.5µM*,2%,?,?,0.67µM*
COc1cc(/C=C/c2nc3ccccc3c(=O)[nH]2)cc(Br)c1O,3%,1%,nt,12%,-3%
Cc1c(-c2cc(C(=O)O)c3ccccc3n2)cnn1C,-1%,-4%,13%,-4%,-19%
CC(C)c1ccc(OCc2cccc(C(=O)N/N=C/c3cccnc3)c2)cc1,?,0.46µM*,0.22µM*,0.28µM*,0.85µM*
Cc1ccc(C(=O)Nc2ccc(Cl)c(-c3nc4ncccc4o3)c2)c(C)c1,nt,nt,?,nt,2.7µM*
C/C(=N/NC(=O)c1cc2ccccc2cc1O)C1C(=O)c2ccccc2C1=O,?,?,?,22%,17µM*

# Screening results from PubChem.
